Results reported in PubChem BioAssay AID602258 (National Center for Advancing Translational Sciences (NCATS), 2012).
Records with an inconclusive call do not appear. Where a call stands in place of a potency, no number is given. The source made the active and inactive calls. The call rests on the fitted dose curve; in most records, active means well fitted activation curve with a large enough effect; inconclusive means small, poorly fitted or top-dose-only effect; inactive means no such curve, though single readings can be large or run the other way.

Biological target: Relaxin receptor 2 (Homo sapiens) (UniProt Q8WXD0)
Sequence (Q8WXD0 whole entry, looked up): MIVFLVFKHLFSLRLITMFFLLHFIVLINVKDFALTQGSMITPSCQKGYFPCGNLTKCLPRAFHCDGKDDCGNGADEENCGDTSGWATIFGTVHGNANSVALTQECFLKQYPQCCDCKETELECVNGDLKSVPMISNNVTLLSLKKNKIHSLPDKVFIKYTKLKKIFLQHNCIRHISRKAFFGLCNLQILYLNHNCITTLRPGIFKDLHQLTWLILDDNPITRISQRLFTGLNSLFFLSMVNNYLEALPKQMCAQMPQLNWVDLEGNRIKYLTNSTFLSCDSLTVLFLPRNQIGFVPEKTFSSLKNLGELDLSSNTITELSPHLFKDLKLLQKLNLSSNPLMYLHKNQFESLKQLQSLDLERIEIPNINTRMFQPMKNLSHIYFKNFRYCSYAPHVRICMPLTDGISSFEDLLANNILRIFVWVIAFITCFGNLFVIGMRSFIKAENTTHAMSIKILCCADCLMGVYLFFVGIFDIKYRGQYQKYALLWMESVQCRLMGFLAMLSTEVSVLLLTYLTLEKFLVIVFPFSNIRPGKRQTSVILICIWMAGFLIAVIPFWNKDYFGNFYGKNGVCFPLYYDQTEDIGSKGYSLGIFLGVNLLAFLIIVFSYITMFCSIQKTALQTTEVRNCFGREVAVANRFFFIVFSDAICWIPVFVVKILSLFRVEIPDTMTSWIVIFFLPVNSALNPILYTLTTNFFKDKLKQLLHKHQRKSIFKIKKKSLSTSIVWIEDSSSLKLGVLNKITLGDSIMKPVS
Assay: qHTS Assay for Agonists of the Relaxin Receptor RXFP1: RXFP2 SAR
Conditions: HEK293 RXFP2 cAMP TR-FRET agonist, 30 min; series mostly up to 78.1 µM
Source text: The relaxin hormone is involved in the variety of biological functions in normal tissues and diseases. The role of relaxin is well-established in female reproduction and parturition, mammary gland and endometrial development, maintenance of myometrial quiescence during pregnancy. Relaxin signaling through its G protein-coupled receptor (GPCR) RXFP1 results in ECM remodeling through regulation of collagen deposition, cell invasiveness, proliferation and overall tissue homeostasis. […] Recombinant human relaxin (rhRlx) is currently being tested in clinical trials as a protective agent in congestive heart failure, in treating severe preeclampsia, and as an anti-fibrotic agent in systemic sclerosis. Upon relaxin binding RXFP1 activation leads to the activation of adenylate cyclase (AC) via Gs. cAMP will activate PKA, which phosphorylates many signaling proteins. Thus, detection of cAMP increase is an easy and reliable indication of relaxin receptor activation. To screen for agonists of the relaxin receptor, a HEK293T cell line stably transfected with RXFP1 was used. RXFP1 activation was assayed by changes in cAMP levels as detected with a time-resolved fluorescence energy transfer (TR-FRET) cAMP detection kit. This assay measures activation of a cell expressing RXFP2, another GPCR targeted by relaxin, to determine the selectivity of compounds for RXFP1. NIH Chemical Genomics Center [NCGC] NIH Molecular Libraries Probe Production Centers Network [MLPCN] MLPCN Grant: R03 MH085705-01A1 Assay Submitter (PI): Alexander Agoulnik
This is a cell-based assay for cAMP second messenger response to screen for agonists of the RXFP2 receptor. The assay was conducted in the presence of a PDE4 inhibitor (Ro 20174). The cells were lysed and the cAMP levels were measured with a TR-FRET cAMP kit. Presence of cAMP in the cell lysate disrupts binding between the cryptate-labeled anti-cAMP and d2-labeled cAMP pair, leading to a decrease in the TR-FRET signal. Data were normalized to the controls for basal activity (buffer only) and 100% activity (29 nM porcine relaxin). The EC50 values were determined from concentration-response data modeled with the standard Hill equation 1536-well assay protocol for the HEK293 RXFP2 cAMP assay: (1) Add 3 ul HEK293 RXFP2 cell culture. 2000 cells/well in DMEM/F12, 10% FBS, 1x Pen/Strep (dispensed offline with MultiDrop Combi). (2) Incubate 16-24 hr at 37C, 5% CO2. (3) Add 1 ul 400uM Ro20174 in DPBS, 0.05% BSA, 0.005% Tween 20. (3) Add 23 nl compounds in DMSO solution. Final concentration was 0.5 - 58 uM. (4) Incubate 30 min at 37C, 5% CO2. (5) Add 1 ul cAMP-d2 in lysis buffer (HTRF cAMP HiRange kit, CisBio). (6) Add 1 ul anti-cAMP antibody-cryptate in lysis buffer (HTRF cAMP HiRange kit, CisBio). (7) Incubate 30 min at room temperature. (6) Detect the assay plate in a ViewLux plate reader (PerkinElmer) with Ex=320 nm, Em1=615 nm and Em2=665 nm. Keywords: relaxin, RXFP1, RXFP2, G-protein coupled receptor, cAMP, agonist, high throughput screening, MLSMR, MLSCN, NIH Roadmap, qHTS and NCGC

SMILES	Potency
CCOc1ccccc1C(=O)Nc1ncccc1C(=O)Nc1cccc(S(=O)(=O)C(F)(F)F)c1	inactive
O=C(Nc1ccc(C(F)(F)F)cc1)c1ccccc1NC(=O)C1CCCCC1	inactive
COc1ccc(C(=O)Nc2ccccc2C(=O)Nc2cccc(C(F)(F)F)c2)cc1	inactive
COc1ccccc1-c1ccccc1C(=O)Nc1cccc(C(F)(F)F)c1	inactive
Cc1cccc(NC(=O)c2ccccc2NC(=O)C2CCCCC2)c1	inactive
COc1cccc(OC)c1C(=O)Nc1ccccc1C(=O)Nc1cccc(C(F)(F)F)c1	inactive
O=C(Nc1cccc(C(F)(F)F)c1)c1ccccc1NC(=O)C1CCCCCC1	inactive
CCC(CC)C(=O)Nc1ccccc1C(=O)Nc1cccc(C(F)(F)F)c1	inactive
CSc1cccc(NC(=O)c2ccccc2NC(=O)C2CCCCC2)c1	inactive
CCOc1ccccc1C(=O)Nc1ccccc1C(=O)Nc1cccc(S(=O)(=O)C(F)(F)F)c1	7.47 µM (active)
O=C(NCc1ccco1)c1ccccc1NC(=O)c1ccccc1NC(=O)C1CCCCC1	inactive
O=C(NCc1cccc(C(F)(F)F)c1)c1ccccc1NC(=O)C1CCCCC1	inactive
Cc1ccc(NC(=O)c2ccccc2NC(=O)C2CCCCC2)cc1	inactive
CCOc1ccccc1C(=O)NCCC(=O)Nc1cccc(S(=O)(=O)C(F)(F)F)c1	inactive
COc1ccccc1C(=O)N(C)c1ccccc1C(=O)Nc1cccc(C(F)(F)F)c1	inactive
CC(C)(C)c1cccc(NC(=O)c2ccccc2NC(=O)C2CCCCC2)c1	inactive
O=C(Nc1cccc(F)c1)c1ccccc1NC(=O)C1CCCCC1	inactive
CN(C)CCOc1ccccc1C(=O)Nc1ccccc1C(=O)Nc1cccc(C(F)(F)F)c1	inactive
O=C(Nc1ccccc1C(=O)Nc1cccc(C(F)(F)F)c1)c1ccccc1Cl	inactive
O=C(Nc1cccc(Br)c1)c1ccccc1NC(=O)C1CCCCC1	inactive
